For 17 compounds, inhibition results are on record in ChEMBL document CHEMBL1961873, “Compounds: GSK PKIS; Assays: Nanosyn kinase panel” (2012).

Assay [1] addresses Rho-associated protein kinase 1 (Homo sapiens) (UniProt Q13464). The note with it: at 1 µM.
Assay [2] deals with Rho-associated protein kinase 2 (Homo sapiens) (UniProt O75116). The note with it: at 0.1 µM.
The target is the same in assay [3]. The note with it: at 1 µM.
In assay [4] the target is Ribosomal protein S6 kinase alpha-1 (Homo sapiens) (UniProt Q15418). The note with it: at 0.1 µM.
Assay [5] shares this target. The note with it: at 1 µM.
Assay [6] has as its target Ribosomal protein S6 kinase alpha-3 (Homo sapiens) (UniProt P51812). The note with it: at 0.1 µM.
For assay [7] the target is unchanged. The note with it: at 1 µM.
Assay [8] deals with Ribosomal protein S6 kinase alpha-2 (Homo sapiens) (UniProt Q15349). The note with it: at 0.1 µM.
Assay [9] shares this target. The note with it: at 1 µM.
The target of assay [10] is Ribosomal protein S6 kinase alpha-6 (Homo sapiens) (UniProt Q9UK32). The note with it: at 0.1 µM.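 Also: reported value is the mean inhibition of RSK4, from the GSK PKIS kinase inhibitor screen.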
Sequence of Ribosomal protein S6 kinase alpha-6 (Homo sapiens) (Q9UK32 whole entry): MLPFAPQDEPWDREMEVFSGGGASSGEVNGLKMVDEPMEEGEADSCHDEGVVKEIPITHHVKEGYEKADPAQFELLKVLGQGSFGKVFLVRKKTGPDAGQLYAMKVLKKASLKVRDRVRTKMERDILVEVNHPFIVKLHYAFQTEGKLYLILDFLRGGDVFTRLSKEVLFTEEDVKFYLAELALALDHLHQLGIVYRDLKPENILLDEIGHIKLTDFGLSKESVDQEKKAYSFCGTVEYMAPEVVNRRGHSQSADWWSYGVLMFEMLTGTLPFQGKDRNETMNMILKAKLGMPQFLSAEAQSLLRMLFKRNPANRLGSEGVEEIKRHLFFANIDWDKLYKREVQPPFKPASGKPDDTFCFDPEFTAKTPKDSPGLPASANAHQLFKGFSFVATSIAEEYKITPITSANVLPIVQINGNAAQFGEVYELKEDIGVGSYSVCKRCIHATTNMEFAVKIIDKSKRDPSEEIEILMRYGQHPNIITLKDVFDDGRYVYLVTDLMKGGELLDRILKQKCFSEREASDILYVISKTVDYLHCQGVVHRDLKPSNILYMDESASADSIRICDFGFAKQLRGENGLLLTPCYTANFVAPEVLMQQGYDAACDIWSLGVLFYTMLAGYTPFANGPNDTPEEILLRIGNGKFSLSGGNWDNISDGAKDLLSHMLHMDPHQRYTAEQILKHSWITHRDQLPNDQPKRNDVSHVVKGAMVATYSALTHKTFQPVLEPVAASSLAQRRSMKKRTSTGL

Sequence of Ribosomal protein S6 kinase alpha-2 (Homo sapiens) (Q15349 whole entry): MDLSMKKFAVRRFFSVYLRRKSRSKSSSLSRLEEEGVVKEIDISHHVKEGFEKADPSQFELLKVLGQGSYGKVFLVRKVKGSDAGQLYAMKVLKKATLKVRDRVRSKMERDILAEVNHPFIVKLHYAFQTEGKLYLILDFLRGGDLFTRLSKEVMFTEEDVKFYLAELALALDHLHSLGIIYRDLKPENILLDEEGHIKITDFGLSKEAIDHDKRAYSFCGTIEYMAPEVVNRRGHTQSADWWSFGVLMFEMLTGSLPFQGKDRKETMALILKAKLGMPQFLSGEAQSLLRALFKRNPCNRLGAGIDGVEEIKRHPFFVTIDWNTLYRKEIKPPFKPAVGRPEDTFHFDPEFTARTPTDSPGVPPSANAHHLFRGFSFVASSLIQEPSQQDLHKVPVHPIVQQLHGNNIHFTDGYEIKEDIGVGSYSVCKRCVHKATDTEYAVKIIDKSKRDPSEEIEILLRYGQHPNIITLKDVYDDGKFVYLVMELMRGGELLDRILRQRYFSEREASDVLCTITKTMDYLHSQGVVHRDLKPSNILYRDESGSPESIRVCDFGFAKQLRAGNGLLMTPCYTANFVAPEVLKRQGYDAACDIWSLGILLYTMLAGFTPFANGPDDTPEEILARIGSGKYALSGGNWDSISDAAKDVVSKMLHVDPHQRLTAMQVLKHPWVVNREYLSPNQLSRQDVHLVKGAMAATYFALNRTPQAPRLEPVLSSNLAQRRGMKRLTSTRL
Sequence of Ribosomal protein S6 kinase alpha-3 (Homo sapiens) (P51812 whole entry): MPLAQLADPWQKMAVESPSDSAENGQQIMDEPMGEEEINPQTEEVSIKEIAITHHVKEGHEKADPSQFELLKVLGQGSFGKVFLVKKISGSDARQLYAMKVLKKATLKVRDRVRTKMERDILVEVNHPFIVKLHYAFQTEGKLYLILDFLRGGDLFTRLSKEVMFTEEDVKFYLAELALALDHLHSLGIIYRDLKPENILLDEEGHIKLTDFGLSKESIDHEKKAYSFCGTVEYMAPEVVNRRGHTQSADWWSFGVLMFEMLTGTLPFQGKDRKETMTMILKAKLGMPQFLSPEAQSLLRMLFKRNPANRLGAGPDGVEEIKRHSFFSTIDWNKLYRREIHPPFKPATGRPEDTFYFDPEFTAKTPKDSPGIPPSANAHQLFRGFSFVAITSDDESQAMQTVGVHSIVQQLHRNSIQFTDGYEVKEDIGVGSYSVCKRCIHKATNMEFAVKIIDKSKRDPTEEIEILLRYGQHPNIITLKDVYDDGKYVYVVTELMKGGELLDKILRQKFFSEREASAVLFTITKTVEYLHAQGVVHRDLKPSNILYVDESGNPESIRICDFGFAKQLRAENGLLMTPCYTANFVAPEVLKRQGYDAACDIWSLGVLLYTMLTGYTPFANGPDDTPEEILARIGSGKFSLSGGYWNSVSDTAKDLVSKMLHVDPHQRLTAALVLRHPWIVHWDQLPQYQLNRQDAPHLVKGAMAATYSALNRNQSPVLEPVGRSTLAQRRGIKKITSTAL
Sequence of Ribosomal protein S6 kinase alpha-1 (Homo sapiens) (Q15418 whole entry): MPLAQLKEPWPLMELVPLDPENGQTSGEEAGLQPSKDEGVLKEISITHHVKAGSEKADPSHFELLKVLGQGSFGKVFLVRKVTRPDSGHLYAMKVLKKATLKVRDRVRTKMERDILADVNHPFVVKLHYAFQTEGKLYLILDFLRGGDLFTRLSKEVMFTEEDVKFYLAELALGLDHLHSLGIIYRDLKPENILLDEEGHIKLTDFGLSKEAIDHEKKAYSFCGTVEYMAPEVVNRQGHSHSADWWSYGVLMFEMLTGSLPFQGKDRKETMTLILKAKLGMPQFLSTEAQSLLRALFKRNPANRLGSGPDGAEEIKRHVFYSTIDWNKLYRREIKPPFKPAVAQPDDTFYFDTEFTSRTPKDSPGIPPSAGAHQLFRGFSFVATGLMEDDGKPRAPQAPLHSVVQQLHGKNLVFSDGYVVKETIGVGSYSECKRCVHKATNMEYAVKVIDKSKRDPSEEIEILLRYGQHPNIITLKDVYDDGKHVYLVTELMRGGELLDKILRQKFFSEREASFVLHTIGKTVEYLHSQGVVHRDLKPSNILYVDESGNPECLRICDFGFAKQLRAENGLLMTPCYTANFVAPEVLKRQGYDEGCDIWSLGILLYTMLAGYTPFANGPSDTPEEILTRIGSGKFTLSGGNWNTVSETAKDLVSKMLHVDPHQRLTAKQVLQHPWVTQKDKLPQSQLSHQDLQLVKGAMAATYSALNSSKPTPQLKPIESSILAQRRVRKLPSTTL
Sequence of Rho-associated protein kinase 2 (Homo sapiens) (O75116 whole entry, looked up): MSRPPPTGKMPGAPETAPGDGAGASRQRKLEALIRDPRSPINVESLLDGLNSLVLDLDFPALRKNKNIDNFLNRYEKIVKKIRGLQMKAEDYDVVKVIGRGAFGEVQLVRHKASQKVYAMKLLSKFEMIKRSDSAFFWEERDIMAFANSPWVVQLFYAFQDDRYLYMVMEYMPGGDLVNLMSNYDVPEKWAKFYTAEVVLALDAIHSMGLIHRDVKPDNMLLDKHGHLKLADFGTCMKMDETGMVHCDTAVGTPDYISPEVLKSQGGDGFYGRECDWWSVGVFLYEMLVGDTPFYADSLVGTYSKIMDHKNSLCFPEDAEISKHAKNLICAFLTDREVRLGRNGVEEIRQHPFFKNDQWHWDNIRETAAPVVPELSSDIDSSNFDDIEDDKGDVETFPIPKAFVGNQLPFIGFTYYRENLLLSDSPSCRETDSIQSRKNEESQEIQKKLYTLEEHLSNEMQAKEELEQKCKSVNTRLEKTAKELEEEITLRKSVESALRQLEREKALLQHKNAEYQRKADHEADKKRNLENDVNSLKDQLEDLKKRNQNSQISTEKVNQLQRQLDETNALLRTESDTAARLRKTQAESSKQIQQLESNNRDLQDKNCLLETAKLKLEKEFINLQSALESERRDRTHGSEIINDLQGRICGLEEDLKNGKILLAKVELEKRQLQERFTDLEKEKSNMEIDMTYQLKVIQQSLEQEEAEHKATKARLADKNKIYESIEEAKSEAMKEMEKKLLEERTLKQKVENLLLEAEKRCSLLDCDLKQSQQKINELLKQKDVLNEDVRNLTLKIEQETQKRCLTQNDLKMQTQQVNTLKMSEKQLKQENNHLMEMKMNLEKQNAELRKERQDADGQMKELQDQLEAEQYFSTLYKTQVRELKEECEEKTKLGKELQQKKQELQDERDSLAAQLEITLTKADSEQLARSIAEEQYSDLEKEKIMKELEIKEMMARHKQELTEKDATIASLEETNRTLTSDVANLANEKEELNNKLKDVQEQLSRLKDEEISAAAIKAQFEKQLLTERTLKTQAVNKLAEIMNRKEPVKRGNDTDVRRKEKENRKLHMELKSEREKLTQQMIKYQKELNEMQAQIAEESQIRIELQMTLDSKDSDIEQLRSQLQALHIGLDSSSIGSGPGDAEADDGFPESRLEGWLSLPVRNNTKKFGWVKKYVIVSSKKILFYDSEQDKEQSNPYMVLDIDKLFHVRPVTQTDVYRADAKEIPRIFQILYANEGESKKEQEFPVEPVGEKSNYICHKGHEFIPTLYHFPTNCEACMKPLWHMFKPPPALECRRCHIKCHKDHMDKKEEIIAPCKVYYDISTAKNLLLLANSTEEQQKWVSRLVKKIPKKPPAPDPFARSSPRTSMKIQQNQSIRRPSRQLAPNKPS

The inhibition is the drop in the measured response relative to a control, in per cent. Take `CN(C)c1ccc2c(c1)/C(=C/Nc1ccc(S(N)(=O)=O)cc1)C(=O)N2`: the inhibition in [1] stood at 5.77%; in assay [2], 5.46%; in assay [3], 13.3%; in assay [4], 1.57%; in [5] it was 11.6%; in assay [6] it was 2.82%. The inhibition in assay [7] stood at 14.7%; in assay [8] it was 5.18%; in assay [9], 25.9%; in assay [10], 4.28%.

Take `NS(=O)(=O)c1ccc(N/N=C2\C(=O)Nc3ccc(C(=O)NCCCn4ccnc4)cc32)cc1`: the inhibition in [1] stood at 8.77%; in assay [2], 5.67%; in assay [3], 25.4%; in [4], 2.58%; in [5], 7.85%; in assay [6], 2.08%. Also, the inhibition in assay [7] stood at 9.61%; in [8], 3.97%; in assay [9] it was 12.8%; in assay [10] it was 3.05%.

`CNC(=O)c1cncc(/C=C/c2c(C)cccc2C)c1`: the inhibition in [1] amounted to 0.33%; in assay [2], 1.01%; in assay [3], 1.34%; in [4], 1.16%; in assay [5] it was 0.45%; in assay [6], 0.6%. Further, the inhibition in [7] is -0.28%; in assay [8], 1.22%; in [9], 0.63%; in [10], 0.47%.

For `COc1cc2ncn(-c3cc(OCc4ccccc4C(F)(F)F)c(C(C)=O)s3)c2cc1OC`, the inhibition in assay [1] is 2.18%; in assay [2], 1.87%; in assay [3], 2.95%; in assay [4], 1.38%; in assay [5] it was 2.01%; in assay [6] it was 0.97%. The inhibition in [7] stood at 1.14%; in [8], 2.48%; in assay [9], 2.5%; in [10], 1.64%.

Take `NC(=O)c1ccc(Oc2nccc(-c3c(-c4ccc(F)cc4)ncn3C3CCNCC3)n2)cc1`: the inhibition in assay [1] was 3.99%; in assay [2], 3.87%; in assay [3], 4.42%; in assay [4], 2.06%; in assay [5] it was 1.84%; in [6] it was -0.35%. Further, the inhibition stood at 0.53% in [7], 3.21% in assay [8], 4.43% in assay [9] and 1.77% in assay [10].

Take `O=C1NC(=O)C(c2cccc(Cl)c2)=C1Nc1ccc(Cl)c(C(=O)O)c1`: the inhibition in assay [1] is 0.78%; in [2], 1.95%; in [3], 4.98%; in assay [4] it was 1.51%; in assay [5], 2.92%; in [6], 1.25%. Besides, the inhibition came to 1.6% in assay [7], 1.79% in assay [8], 1.6% in [9] and 1.24% in [10].

On to `Fc1ccc(-c2nc3n(c2-c2ccncc2)CCS3)cc1`, for which the inhibition came to 4.54% in [1]; 2.98% in [2]; 5.06% in assay [3]; 3.03% in assay [4]; 2.88% in assay [5]; 1.5% in [6]. For the same compound, the inhibition amounted to 1.71% in [7], 3.31% in assay [8], 4.36% in [9] and 2.72% in assay [10].

Regarding `CCc1ccc(Oc2nccc(-c3c(-c4ccc(F)cc4)ncn3C3CCNCC3)n2)cc1`, the inhibition was found to be 3.4% in assay [1]; 2.09% in assay [2]; 3.7% in assay [3]; 2.14% in [4]; 3.42% in assay [5]; 3.03% in [6]. In addition, the inhibition in assay [7] turned out to be 4.07%; in [8], 3.08%; in assay [9] it was 3.54%; in [10] it was 3.18%.

Consider `O=C(Nc1n[nH]c2cc(-c3cc(F)ccc3F)ccc12)C1CC1`, for which the inhibition stood at 2.49% in assay [1]; 1.39% in assay [2]; 2.28% in assay [3]; 0.64% in [4]; 0.86% in [5]; 0.31% in [6]. Further, the inhibition was 1.63% in assay [7], 1.04% in assay [8], 3.43% in [9] and -0.13% in assay [10].

In the case of `CCN(CC)Cc1ccc(Nc2nccc(-c3cnn4ncccc34)n2)cc1`, the inhibition in [1] was 9.36%; in assay [2], 2.02%; in assay [3], 13.7%; in assay [4], 0.21%; in assay [5], 2.52%; in assay [6], -0.63%. Further, the inhibition in assay [7] amounted to 2.49%; in assay [8] it was 2.26%; in assay [9], 3.81%; in assay [10], 0.43%.

As to `CCS(=O)(=O)c1ccc(OC)c(Nc2ncc(-c3ccccc3Cl)o2)c1`, the inhibition in [1] is -0.3%; in [2], 1.15%; in assay [3], 2.53%; in [4] it was 1.95%; in [5], 5.76%; in assay [6], 0.57%. Further, the inhibition in assay [7] is 4.01%; in assay [8], 0.2%; in assay [9], 4.26%; in assay [10] it was 2.01%.

In the case of `CCc1nccc2c1nc(-c1nonc1N)n2CC`, the inhibition in [1] came to 11.5%; in [2], 1.91%; in [3], 17%; in [4], 5.37%; in assay [5], 35.2%; in [6], 2.22%. In addition, the inhibition in assay [7] is 15.6%; in assay [8], 3.79%; in assay [9], 26.9%; in [10], -0.93%.

Take `COc1cc(N2CCN(C(C)C)CC2)ccc1Nc1nc(Nc2ccc(F)cc2C(=O)NC[C@@H](O)CO)c2cc[nH]c2n1`: the inhibition in assay [1] was found to be 2.04%; in [2], 4.24%; in assay [3], 8.05%; in assay [4], 3.27%; in [5] it was 12.1%; in assay [6], 2.71%. Also, the inhibition is 7.3% in assay [7], 3.45% in [8], 5.13% in assay [9] and 2.51% in assay [10].

As to `COc1ccc(-c2ccc3c(NC(=O)C4CC4)n[nH]c3n2)cc1`, the inhibition in [1] is -0.75%; in assay [2], 1.6%; in [3] it was 3.71%; in assay [4], 0.22%; in [5] it was 2.59%; in assay [6] it was 1.62%. Also, the inhibition in [7] turned out to be 3%; in assay [8] it was 1.1%; in [9], 1.69%; in assay [10], 0.83%.

As for `C/C(Nc1ccc(S(N)(=O)=O)cc1)=C1/C(=O)Nc2ccccc21`, the inhibition in [1] came out at 5.13%; in assay [2] it was 2.95%; in [3], 9.54%; in assay [4] it was 1.62%; in assay [5] it was 14.5%; in assay [6], 1.49%. The inhibition in assay [7] was 14.6%; in assay [8] it was 2.22%; in assay [9] it was 23.4%; in [10], 2.94%.

For `C#Cc1cccc(Nc2ncnc3ccc(OCCCCNCCS(C)(=O)=O)cc23)c1`, the inhibition is 2.52% in assay [1]; 3.83% in assay [2]; 6.92% in assay [3]; 3.85% in [4]; 5.51% in assay [5]; 2.14% in assay [6]. For the same compound, the inhibition in [7] was determined as 3.87%; in [8], 3.31%; in assay [9], 4.55%; in [10], 1.75%.

In the case of `COc1ccc2cc(-c3c(-c4ccncc4)nc(-c4ccc(S(C)(=O)=O)cc4C)n3C)ccc2c1`, the inhibition turned out to be 10.6% in assay [1]; 10.5% in assay [2]; 12.3% in assay [3]; 6.01% in assay [4]; 9.72% in assay [5]; 4.66% in assay [6]. Further, the inhibition in assay [7] stood at 9.83%; in [8], 3.42%; in assay [9] it was 3.72%; in assay [10], 1.53%.
